Compound activity deposited in PubChem BioAssay by National Center for Advancing Translational Sciences (NCATS).
FMDV inh: foot and mouth disease virus antiviral activity; FMDV antiviral cell-based qHTS; Potency, µM (doses to about 57.9 µM), hits mostly inhibitors; 410,000 compounds, 1.2% hits; calls by dose curve; tested in HEK293T cells; note: read-out not given here; nearly all actives have a fitted effect of over 45% in size
Marburg entry inh: Marburg virus entry inhibition; Marburg virus pseudotyped entry inhibition, cell reporter; 300,000 compounds, 1.8% hits; AID 540276; Potency, µM (doses to about 37.8 µM), most hits filed as inhibitors; calls by dose curve; tested in HEK293 cells
VACV Venus inh: vaccinia inhibition (Venus reporter); Vaccinia virus Venus reporter expression, fluorescence; Potency, µM (titrated, usually from 36.5 µM), most hits filed as inhibitors; 330,000 compounds, 0.46% hits; AID 720580; calls by dose curve; tested in A549 cells; note: nearly all actives have a fitted effect of over 30% in size
VACV mCherry inh: inhibitors of vaccinia virus infection (mCherry reporter signal); 310,000 compounds, 0.63% hits; Potency, µM (series often up to 36.5 µM), actives largely listed as inhibitors; AID 720579; Vaccinia virus mCherry reporter infection, fluorescence; calls by dose curve; tested in A549 cells; note: nearly all actives have a fitted effect of over 35% in size
LASV entry inh: blocks Lassa virus binding to or entry into cells. Lassa virus pseudotype entry inhibition, cell reporter. 300,000 compounds, 1.2% hits. Potency, µM (doses to about 37.9 µM), usual class: inhibitors; calls by dose curve; tested in HEK293 cells; note: nearly all actives have a fitted effect of over 50% in size
HCMV inh: human cytomegalovirus inhibition | HFF cells, HCMV-luciferase reporter, 72 h; active compounds read low | activity change, negative = inhibition, % at 57.5 µM | 410,000 compounds, 4.5% hits | AID 1259415; in the data active = activity change below about -60%; inconclusive = no clear call, values can overlap the other calls; inactive = above about -39%
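Luciferase read-out from HCMV-luciferase-infected HFFs (MOI 1 PFU/cell) 72 h post infection at 37C; compounds added after 16 h cell attachment; activity normalized between buffer-only basal and Salinomycin (10uM) inhibitor controls.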
A number is an active result; n = inactive; u = inconclusive; x = not tested or not shown; [ ] = another dose, or the depositor's remark. Compounds with a hit are over-represented: about 6.5% of the library has one in this group of screens.

SMILES | FMDV inh | Marburg entry inh | VACV Venus inh | VACV mCherry inh | LASV entry inh | HCMV inh
CC1=C(C(=O)Nc2cccc(C(=O)NC(C)C)c2)SCCO1 | n | n | n | n | n | n
Cc1ccccc1Nc1n[nH]c(=S)s1 | n | x | n | n | x | n
Cc1n[nH]c(=O)c2c(NC(=O)CSc3nc4ccccc4c(=O)n3C(C)C)oc(C)c12 | n | u | n | n | u | n
COc1ccc(-c2nn(-c3ccccc3F)cc2CNCCn2nc(C)cc2C)cc1 | u | x | n | n | x | -73
Cn1cccc1C(=O)NC(=O)COC(=O)c1ccc(S(C)(=O)=O)c([N+](=O)[O-])c1 | 32µM | u | n | n | u | x
Cc1c(C(=O)NCC2(c3ccccc3)CCOCC2)cnn1-c1nccc(-c2ccco2)n1 | n | x | n | n | x | x
CN(Cc1nc(Cc2ccccc2F)no1)CC1(N2CCOCC2)CCCCC1 | n | u | n | n | n | n
O=C(C=Cc1ccc2c(c1)OCO2)C1CC1 | n | x | n | n | x | u
CC1Sc2ccc(S(=O)(=O)N3CCN(c4cccc(Cl)c4)CC3)cc2NC1=O (configuration not stated) | u | x | x | x | x | n
COC(=O)Cc1c(C)c2ccc3c(c2oc1=O)CN(Cc1ccc(Cl)cc1)CO3 | n | n | n | n | n | n
CCc1nnc(SCc2nc(-c3ccccc3)oc2C)c2cc3sccc3n12 | n | x | n | n | n | n
COC(=O)[C@@]12Cc3ccccc3[C@H]1C[C@H](C)[C@@H](C)N2C(=O)C(F)(F)F | x | n | x | x | x | x
COc1ccc(C(=O)c2ccc(Cl)c([N+](=O)[O-])c2)cc1 | u | 5.8µM | n | n | u | -83
Cn1c(-c2ccccc2)cnc1SCC(=O)N1CCCc2ccccc21 | n | n | n | n | n | u
COC(=O)[C@@H](NC(=O)C1CCCN(c2nc(C)c3ccc(C)cc3n2)C1)C(C)C (some centres not stated) | n | x | n | n | x | x
CN1CCCC1CCOC(C)(c1ccccc1)c1ccc(Cl)cc1 (configuration not stated) | n | 9.2µM | n | n | 21µM | n
O=[N+]([O-])/C(C(=C(Cl)Cl)N1CCOCC1)=C1\NCCO1 | n | n | 10µM | 15.8µM | n | n
CC(CNC(=O)C1CCN(C(=O)N2CCOc3ccc(Cl)cc32)CC1)c1ccccc1 (configuration not stated) | n | x | n | n | n | n
COc1ccc(Cl)cc1C(=O)NCCc1ccc(S(=O)(=O)NC(=O)NC2CCCCC2)cc1 | n | u | n | n | n | -63.4
CSc1nc2sc3c(c2c(=O)n1-c1ccccc1C)CCCC3 | n | x | n | n | n | n
CCOC(=O)N1CCC(NC(=O)c2ccc3c(c2)N=C(C)c2c(C)ccc(C)c2S3)CC1 | n | x | x | x | x | -93.1
Cc1ccc(-n2nc(C(=O)Nc3ccc(F)cc3F)c3c4ccccc4n(C)c3c2=O)cc1 | n | n | n | n | u | n
Cc1ccc(-c2nnn3c2nc(NCC(C)c2ccccc2)c2ccccc23)cc1 (configuration not stated) | n | n | n | n | n | u
CC1=Nc2cc(C(=O)NC3CCCCC3)ccc2Sc2ccc(Cl)cc21 | n | x | n[7.34 µM] | n[7.34 µM] | 3.98µM | -86.7
CCOC(=O)/C(=C/C=C1\Sc2ccccc2N1CC)C(C)=O | n | u | n | n | u | x
SMILES | FMDV inh | Marburg entry inh | VACV Venus inh | VACV mCherry inh | LASV entry inh | HCMV inh
COc1ccc([C@H]2C[C@H](c3ccccc3)Nc3nc(N)nn32)cc1 | x | n | x | x | x | x
Cc1ccc(S(=O)(=O)N(CC(=O)N2CCc3ccccc3C2)c2ccc(C)c(C)c2)cc1 | n | x | n | n | u | n
Cc1c(Cl)cccc1Nc1n[nH]c(=S)s1 | n | n | n | n | n | -66
COc1ccc(C(=O)O/N=C(\N)c2ccccn2)c(OC)c1 | n | u | n | n | u | -75
O=C(CSc1nc2ccsc2c(=O)n1Cc1ccccc1Cl)NCc1ccc(F)cc1 | n | n | n | n | n | n
CCc1c(C)nc2ncnn2c1NCCc1ccc(OC)c(OC)c1 | u | n | x | x | n | -73
Clc1ccc(Cl)c(OCCCCN2CCNCC2)c1 | n | 11µM | n | n | u | n
Cc1ccc(/C=N/NC(=O)c2c(-c3ccccc3)noc2C)o1 | n | n | n | n | n | u
CCOC(=O)[C@@H](C)N(Cc1ccc(OC)cc1)S(=O)(=O)N(Cc1ccccc1)[C@H](C(=O)OC)C(C)C | n | n | u | n | x | -79
Cc1cccc(CCNC(=O)C2CCN(S(=O)(=O)c3ccccc3)CC2)c1 | n | n | n | n | n | -68
Cc1ccc(S(=O)(=O)c2nc(S(=O)(=O)c3ccccc3)sc2NCCCOC(C)C)cc1 | n | 3.98µM | n | n | n | n
CN(C)c1ccc(NC(=O)CCSc2nc(-c3ccco3)cc(C(F)(F)F)n2)cc1 | n | n | n[7.34 µM] | n[7.34 µM] | n | n
CN(C)CCCN(C(=O)c1ccc2c(c1)CCCC2)c1nc2cc3c(cc2s1)OCO3 | n | 11.2µM | u | u | u | u
CSc1nc2nccc(/C=C\c3ccccc3)n2n1 | u | n | x | x | n | -106
CCN1C(=O)NC(c2cccc(C(F)(F)F)c2)C(C(=O)OC)=C1C (configuration not stated) | x | n | x | x | x | x
COc1cccc(NCc2cccn2-c2nnc(N3CCC(C)CC3)s2)c1 | n | x | n | n | n | n
CN(CCCNC(=O)Cn1c(=O)c2cccn2c2ccccc21)Cc1ccccc1 | n | x | n[7.34 µM] | n[7.34 µM] | x | -88.3
Cc1ccc(NC(C)C(=O)N/N=C/c2ccc([N+](=O)[O-])s2)cc1 (configuration not stated) | n | u | u | u | u | -70
COc1ccc(C(=O)Nc2nc(C)c3cc4c(cc3n2)OCO4)cc1 | 25.1µM | u | n | n | n | n
Cc1cccn2c(=O)c(C=O)c(Cl)nc12 | 31.6µM | u | n | n | u | -88.1
CC(C)(C)NC(=O)CN1CCCN(C(=O)COc2ccc(Cl)c3ccccc23)CC1 | n | n | n | u | u | n
CCCN1C2=NS(=O)(=O)CCN2c2ccccc21 | n | u | n | x | n | -101.4
CC(C)C1CC(CCN)(Cc2ccccc2)CCO1 (configuration not stated) | n | 14.6µM | n | n | n | u
Cc1ccccc1-c1noc(-c2ccc(NCc3ccco3)c([N+](=O)[O-])c2)n1 | n | n | n | n | n | n
CN(Cc1cnn(C)c1)C(=O)c1ccc(OC2CCN(CCc3ccccc3)CC2)cc1 | n | x | x | x | x | n
SMILES | FMDV inh | Marburg entry inh | VACV Venus inh | VACV mCherry inh | LASV entry inh | HCMV inh
CCNC(=O)CN(c1ccccc1)S(=O)(=O)c1ccc(Cl)cc1 | n | n | x | x | n | n
CCOC(=O)c1ccc(N2C(=O)c3n[nH]c(-c4cccs4)c3C2c2ccc(CC)cc2)cc1 (configuration not stated) | u | u | u | u | u | -99
COc1ccc(CCn2c(=N)c(C(=O)NCC3CCCO3)cc3c(=O)n4ccccc4nc32)cc1 (configuration not stated) | n | x | x | x | x | -112
COc1ccc(Nc2nc(N3CCN(S(=O)(=O)N(C)C)CC3)nc3ccccc23)cc1 | n | x | x | x | x | -85
C=CCN1C(=O)/C(=C/c2ccc3c(c2)CCCN3CCC)C(=O)NC1=S | 31.6µM | n | n | n | n | n
Cc1ccc(CNC(=O)CCS(=O)(=O)c2ccc3c(c2)NC(=O)C(C)S3)cc1 (configuration not stated) | u | x | x | x | x | n
CCCN(CC(=O)Nc1ccccc1C)C(=O)CCl | 13µM | u | 4.5µM | 4.5µM | u | -99
CC(=O)Nc1nc(-c2ccccc2)c(-c2ccccc2)o1 | n | n | n | n | n | n
